# The supplement of paper PMC10849652
# Targets with a hit are over-represented here; the source holds about 8,800 in all. About 0.5% of all pairs of compound and target were hits.
# Assays:
# Assay in all cases: log2 fold change, soluble protein after heating vs DMSO (PISA); higher = thermal stabilisation; K562 lysate, 10 uM; active = over 0.2 and 3.5 SD of the protein, either way, in both replicates (recomputed)
# [1] = compound: NCC(=O)Nc1ccc(-n2nc(C(F)(F)F)cc2-c2ccc3c(ccc4ccccc43)c2)cc1
# How it was run: (§1)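 Quantification was by TMTpro 16plex LC-MS/MS with equalised channel sums, applied to the supernatant after 21,000xg for 90 min. Samples were crude K562 extract at 1 mg/mL protein in PBS pH 7.4 with 1 mM MgCl2, treated with 10 μM compound for 30 min, heated for 3 min across 48°C-58°C, pooled and brought to 0.5% NP-40 at 4°C. Values are log-two fold changes in thermal stability relative to solvent controls, from duplicates.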
# [2] = compound: O=C(CCCCCCC(=O)Nc1ccccc1)NO [vorinostat]
# How it was run: as §1
# [3] = compound: O=C(O)c1ccc2c(c1)nc(Nc1cccc(Cl)c1)c1ccncc12 [silmitasertib]
# How it was run: as §1
# [4] = compound: O=C1NC(=O)C(c2cnc3ccccn23)=C1c1cn2c3c(cc(F)cc13)CN(C(=O)N1CCCCC1)CC2
# How it was run: as §1
# [5] = compound: c1cn2cc(-c3ccc4cn[nH]c4c3)nc(Nc3ccc(N4CCOCC4)cc3)c2n1 [entospletinib]
# How it was run: as §1
# Sequence of UniProt P51790 (P51790 whole entry, looked up): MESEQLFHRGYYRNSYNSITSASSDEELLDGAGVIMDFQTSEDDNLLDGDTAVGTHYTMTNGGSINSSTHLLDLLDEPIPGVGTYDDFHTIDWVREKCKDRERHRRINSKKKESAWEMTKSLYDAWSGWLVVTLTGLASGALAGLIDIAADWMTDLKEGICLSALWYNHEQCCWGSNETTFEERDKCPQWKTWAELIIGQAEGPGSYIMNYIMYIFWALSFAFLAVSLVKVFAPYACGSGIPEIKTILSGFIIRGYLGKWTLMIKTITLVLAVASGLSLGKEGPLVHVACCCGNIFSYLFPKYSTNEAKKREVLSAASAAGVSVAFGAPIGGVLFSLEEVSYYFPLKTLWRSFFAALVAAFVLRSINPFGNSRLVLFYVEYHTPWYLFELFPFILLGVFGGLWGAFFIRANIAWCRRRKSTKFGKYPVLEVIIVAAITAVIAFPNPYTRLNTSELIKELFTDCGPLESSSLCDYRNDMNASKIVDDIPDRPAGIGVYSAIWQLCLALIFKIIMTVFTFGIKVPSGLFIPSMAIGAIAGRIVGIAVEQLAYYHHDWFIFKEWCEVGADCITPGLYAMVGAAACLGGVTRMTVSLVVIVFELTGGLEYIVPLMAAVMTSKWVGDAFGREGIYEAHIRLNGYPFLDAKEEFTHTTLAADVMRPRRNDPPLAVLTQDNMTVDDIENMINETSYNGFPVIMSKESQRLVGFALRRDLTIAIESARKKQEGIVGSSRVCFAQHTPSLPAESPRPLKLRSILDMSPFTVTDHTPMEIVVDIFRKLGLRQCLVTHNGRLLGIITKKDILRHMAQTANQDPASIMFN
# Sequence of UniProt Q9H2P9 (Q9H2P9 whole entry, looked up): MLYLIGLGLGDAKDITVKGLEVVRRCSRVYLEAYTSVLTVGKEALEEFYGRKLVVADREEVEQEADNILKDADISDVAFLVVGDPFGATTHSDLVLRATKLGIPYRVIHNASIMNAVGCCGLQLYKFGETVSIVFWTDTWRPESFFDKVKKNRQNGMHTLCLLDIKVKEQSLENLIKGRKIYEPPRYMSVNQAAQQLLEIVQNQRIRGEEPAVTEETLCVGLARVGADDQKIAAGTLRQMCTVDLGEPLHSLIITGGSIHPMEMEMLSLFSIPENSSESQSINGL
# Sequence of UniProt Q14203 (Q14203 whole entry, looked up): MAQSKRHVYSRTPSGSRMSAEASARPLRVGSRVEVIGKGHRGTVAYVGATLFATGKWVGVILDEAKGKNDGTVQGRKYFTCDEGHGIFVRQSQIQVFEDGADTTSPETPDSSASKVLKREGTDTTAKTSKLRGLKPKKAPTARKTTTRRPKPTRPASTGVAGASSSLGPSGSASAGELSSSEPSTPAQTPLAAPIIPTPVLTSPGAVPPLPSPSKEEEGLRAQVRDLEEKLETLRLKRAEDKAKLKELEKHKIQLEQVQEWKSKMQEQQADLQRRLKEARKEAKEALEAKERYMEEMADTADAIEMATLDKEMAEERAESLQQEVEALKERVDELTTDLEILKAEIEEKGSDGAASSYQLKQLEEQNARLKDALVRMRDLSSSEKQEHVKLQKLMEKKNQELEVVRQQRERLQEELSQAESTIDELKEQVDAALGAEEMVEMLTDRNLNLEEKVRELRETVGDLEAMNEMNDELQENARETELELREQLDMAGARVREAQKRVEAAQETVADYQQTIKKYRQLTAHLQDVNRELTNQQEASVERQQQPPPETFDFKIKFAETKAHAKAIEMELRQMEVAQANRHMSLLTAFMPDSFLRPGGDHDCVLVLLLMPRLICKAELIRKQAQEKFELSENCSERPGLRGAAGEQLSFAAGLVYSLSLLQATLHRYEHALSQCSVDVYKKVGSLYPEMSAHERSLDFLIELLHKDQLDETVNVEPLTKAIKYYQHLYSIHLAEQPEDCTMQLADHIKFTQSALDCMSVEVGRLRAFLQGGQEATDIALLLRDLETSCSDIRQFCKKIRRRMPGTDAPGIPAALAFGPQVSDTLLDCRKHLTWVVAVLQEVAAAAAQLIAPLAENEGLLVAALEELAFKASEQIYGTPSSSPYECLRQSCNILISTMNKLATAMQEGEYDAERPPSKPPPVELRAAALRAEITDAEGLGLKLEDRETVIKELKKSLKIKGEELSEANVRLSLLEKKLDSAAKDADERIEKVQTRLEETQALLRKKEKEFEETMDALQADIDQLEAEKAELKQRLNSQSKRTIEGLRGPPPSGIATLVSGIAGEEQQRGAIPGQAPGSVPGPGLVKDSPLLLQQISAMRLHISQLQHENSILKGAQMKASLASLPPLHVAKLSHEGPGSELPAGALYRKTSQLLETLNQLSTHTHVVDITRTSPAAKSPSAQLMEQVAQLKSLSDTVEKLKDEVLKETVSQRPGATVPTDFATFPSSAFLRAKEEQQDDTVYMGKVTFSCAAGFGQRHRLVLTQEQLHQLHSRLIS
# Sequence of UniProt Q8WYA6 (Q8WYA6 whole entry, looked up): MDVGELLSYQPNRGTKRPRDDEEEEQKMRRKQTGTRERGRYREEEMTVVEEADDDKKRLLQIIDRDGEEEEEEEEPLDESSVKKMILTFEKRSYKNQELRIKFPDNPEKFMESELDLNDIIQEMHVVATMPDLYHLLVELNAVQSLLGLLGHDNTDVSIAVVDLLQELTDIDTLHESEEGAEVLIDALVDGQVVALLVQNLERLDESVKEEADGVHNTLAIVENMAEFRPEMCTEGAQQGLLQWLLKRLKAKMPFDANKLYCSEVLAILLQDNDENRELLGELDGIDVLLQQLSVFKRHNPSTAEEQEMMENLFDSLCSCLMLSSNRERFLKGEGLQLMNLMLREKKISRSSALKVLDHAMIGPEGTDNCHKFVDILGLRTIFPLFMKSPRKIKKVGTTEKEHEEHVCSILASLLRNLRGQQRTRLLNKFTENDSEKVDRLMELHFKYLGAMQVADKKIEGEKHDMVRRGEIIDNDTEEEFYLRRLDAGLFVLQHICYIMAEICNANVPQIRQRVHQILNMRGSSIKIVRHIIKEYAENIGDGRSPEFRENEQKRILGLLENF
# Sequence of UniProt P21964 (P21964 whole entry, looked up): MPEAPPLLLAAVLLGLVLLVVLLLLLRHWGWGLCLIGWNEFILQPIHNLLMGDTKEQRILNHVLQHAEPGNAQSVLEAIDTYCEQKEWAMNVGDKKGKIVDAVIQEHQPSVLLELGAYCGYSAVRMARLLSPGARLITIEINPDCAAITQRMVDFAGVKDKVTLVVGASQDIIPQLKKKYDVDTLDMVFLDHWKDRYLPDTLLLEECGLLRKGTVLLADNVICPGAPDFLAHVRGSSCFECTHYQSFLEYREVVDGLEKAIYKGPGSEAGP
# Sequence of UniProt Q9H467 (Q9H467 whole entry, looked up): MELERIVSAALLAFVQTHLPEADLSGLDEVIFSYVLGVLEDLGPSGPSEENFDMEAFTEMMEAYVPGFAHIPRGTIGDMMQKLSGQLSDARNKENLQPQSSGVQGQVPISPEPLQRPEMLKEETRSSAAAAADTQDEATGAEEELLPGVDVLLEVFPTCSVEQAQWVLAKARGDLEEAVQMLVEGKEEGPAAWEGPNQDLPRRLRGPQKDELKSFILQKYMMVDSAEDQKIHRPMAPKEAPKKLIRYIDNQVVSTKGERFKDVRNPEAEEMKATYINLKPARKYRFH
# Sequence of UniProt Q92796 (Q92796 whole entry, looked up): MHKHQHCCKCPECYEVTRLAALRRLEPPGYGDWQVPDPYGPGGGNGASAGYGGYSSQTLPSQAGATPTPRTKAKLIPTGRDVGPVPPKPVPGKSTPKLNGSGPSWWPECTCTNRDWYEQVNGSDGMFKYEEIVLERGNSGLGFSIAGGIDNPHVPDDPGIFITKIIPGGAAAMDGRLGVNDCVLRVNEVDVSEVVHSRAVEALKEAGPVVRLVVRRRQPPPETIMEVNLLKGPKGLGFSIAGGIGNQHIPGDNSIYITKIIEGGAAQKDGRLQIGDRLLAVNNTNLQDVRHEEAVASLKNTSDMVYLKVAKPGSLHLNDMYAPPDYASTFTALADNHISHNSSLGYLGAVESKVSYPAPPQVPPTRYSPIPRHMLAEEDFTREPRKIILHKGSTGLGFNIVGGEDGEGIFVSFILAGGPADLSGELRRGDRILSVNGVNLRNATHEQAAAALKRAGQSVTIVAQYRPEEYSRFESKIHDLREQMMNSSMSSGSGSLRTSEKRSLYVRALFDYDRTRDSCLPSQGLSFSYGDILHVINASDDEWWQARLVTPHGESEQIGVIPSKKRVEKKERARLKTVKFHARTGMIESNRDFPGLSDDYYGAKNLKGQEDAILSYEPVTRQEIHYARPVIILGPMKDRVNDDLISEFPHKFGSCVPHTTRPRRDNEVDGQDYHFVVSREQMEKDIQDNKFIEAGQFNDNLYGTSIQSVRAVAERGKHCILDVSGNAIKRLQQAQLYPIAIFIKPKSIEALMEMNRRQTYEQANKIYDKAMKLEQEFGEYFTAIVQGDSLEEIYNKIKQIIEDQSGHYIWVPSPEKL
# Sequence of UniProt Q9H3Z4 (Q9H3Z4 whole entry, looked up): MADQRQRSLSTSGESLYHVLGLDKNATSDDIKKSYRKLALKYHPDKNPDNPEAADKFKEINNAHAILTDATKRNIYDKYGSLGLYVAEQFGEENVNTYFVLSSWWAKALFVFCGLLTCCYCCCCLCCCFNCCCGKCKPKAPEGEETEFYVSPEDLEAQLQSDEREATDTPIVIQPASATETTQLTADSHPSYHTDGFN
# Sequence of UniProt O75911 (O75911 whole entry, looked up): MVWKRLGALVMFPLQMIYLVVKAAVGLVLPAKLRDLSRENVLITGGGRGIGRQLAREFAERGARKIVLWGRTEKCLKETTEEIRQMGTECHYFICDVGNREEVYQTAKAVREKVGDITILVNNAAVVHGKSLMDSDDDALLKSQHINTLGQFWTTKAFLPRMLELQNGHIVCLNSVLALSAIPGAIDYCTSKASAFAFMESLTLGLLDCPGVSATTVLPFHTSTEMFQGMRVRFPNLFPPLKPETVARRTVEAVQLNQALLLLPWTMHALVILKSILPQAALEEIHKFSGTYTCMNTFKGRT
# Sequence of UniProt P61923 (P61923 whole entry, looked up): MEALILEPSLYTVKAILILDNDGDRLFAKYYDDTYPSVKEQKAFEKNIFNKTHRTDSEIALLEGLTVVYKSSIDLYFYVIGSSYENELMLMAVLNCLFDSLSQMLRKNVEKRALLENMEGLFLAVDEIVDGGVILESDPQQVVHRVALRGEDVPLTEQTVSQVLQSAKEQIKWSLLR
Target,log2 fold change [1],log2 fold change [2],log2 fold change [3],log2 fold change [4],log2 fold change [5]
CIC (UniProt I3L2J0),-0.002 (inactive),-0.108 (inactive),-0.011 (inactive),0.075 (inactive),0.033 (inactive)
DCTN1 (UniProt Q14203),0.011 (inactive),-0.261 (active),-0.003 (inactive),0.012 (inactive),0.001 (inactive)
CNDP2 (UniProt Q96KP4),0.023 (inactive),0.133 (inactive),-0.025 (inactive),-0.008 (inactive),0.01 (inactive)
CXorf38 (UniProt Q8TB03),0.092 (inactive),-0.227 (active),-0.013 (inactive),0.042 (inactive),-0.073 (inactive)
DMXL1 (UniProt Q9Y485),0.022 (inactive),-0.237 (active),0.044 (inactive),-0.013 (inactive),0.022 (inactive)
CUEDC2 (UniProt Q9H467),-0.01 (inactive),0.151 (inactive),-0.012 (inactive),0.003 (inactive),0.066 (inactive)
CWC22 (UniProt Q9HCG8),-0.012 (inactive),-0.156 (inactive),0.032 (inactive),-0.016 (inactive),0.015 (inactive)
CTNNBL1 (UniProt Q8WYA6),-0.026 (inactive),-0.046 (inactive),-0.044 (inactive),-0.025 (inactive),-0.011 (inactive)
COMT (UniProt P21964),-0.106 (inactive),-0.294 (active),0.04 (inactive),0.007 (inactive),0.015 (inactive)
DPH5 isoform 5 (UniProt Q9H2P9),-0.046 (inactive),-0.06 (inactive),-0.015 (inactive),0.077 (inactive),-0.011 (inactive)
"CLUH, A0A494C0R8",-0.115 (inactive),0.028 (inactive),0.069 (inactive),0.033 (inactive),0.033 (inactive)
DLG3 isoform 2 (UniProt Q92796),0.067 (inactive),-0.023 (inactive),-0.025 (inactive),-0.036 (inactive),-0.007 (inactive)
CSNK1E (UniProt P49674),0.016 (inactive),-0.419 (active),0.206 (inactive),0.01 (inactive),0.012 (inactive)
DHRS3 (UniProt O75911),0.032 (inactive),-0.055 (inactive),-0.062 (inactive),0.025 (inactive),0.096 (inactive)
CKM (UniProt P06732),0.003 (inactive),-0.053 (inactive),-0.025 (inactive),-0.014 (inactive),-0.026 (inactive)
CHFR (UniProt Q96EP1),-0.219 (inactive),-0.143 (inactive),0.057 (inactive),0.004 (inactive),-0.083 (inactive)
CLPTM1L (UniProt Q96KA5),-0.045 (inactive),0.136 (inactive),0.012 (inactive),0.012 (inactive),-0.039 (inactive)
CMPK2 (UniProt Q5EBM0),-0.002 (inactive),-0.323 (active),0.005 (inactive),0.064 (inactive),0 (inactive)
CLCN3 (UniProt P51790),-0.165 (inactive),-0.171 (inactive),0.118 (inactive),-0.245 (inactive),0.025 (inactive)
CSK (UniProt P41240),-0.008 (inactive),-0.262 (inactive),-0.006 (inactive),-0.021 (inactive),0.195 (inactive)
DBF4 (UniProt Q9UBU7),0.059 (inactive),-0.226 (inactive),-0.138 (inactive),0.028 (inactive),0.002 (inactive)
DNAJC5 (UniProt Q9H3Z4),0.02 (inactive),0.101 (inactive),-0.071 (inactive),-0.03 (inactive),0.019 (inactive)
CHORDC1 (UniProt Q9UHD1),0.001 (inactive),-0.014 (inactive),-0.019 (inactive),-0.009 (inactive),0 (inactive)
COPZ1 isoform 4 (UniProt P61923),-0.068 (inactive),0.188 (inactive),-0.032 (inactive),0.163 (inactive),-0.025 (inactive)
